The results in this text go back to PubChem BioAssay AID938 (National Center for Advancing Translational Sciences (NCATS), 2007).

SMILES strings stand for the structures. Where “and” joins values, the source holds several entries; their conditions need not be identical. Equal entries are not always repeated. Hit rate of the full screen: of about 73,000 compounds, about 1,800 (2.5%) were called active. Where a call stands in place of a potency, no number is given. Inconclusive results (about 13%) are left out. This is one part of a sample in which actives are shown more often than they occur. Calls come from the whole dose curve; as a rule, active = well fitted activation curve with a large enough effect; inconclusive = small, poorly fitted or top-dose-only effect; inactive = no such curve, though single readings can be large or run the other way. Where a structure was tested more than once in an assay, its records may differ in their call.
Potency is the fitted concentration of half-maximal effect.

This assay is described as follows: qHTS Assay for Agonists of the Thyroid Stimulating Hormone Receptor: Activators of Intracellular cAMP Concentrations in Parental HEK 293. Note: nearly all actives have a fitted effect of over 55% in size. As to conditions: parental HEK293 CNG cAMP sensor, membrane potential fluorescence; series mostly up to 57.1 µM. The text has this:
NIH Chemical Genomics Center [NCGC]
NIH Molecular Libraries Screening Centers Network [MLSCN]
PI Name: Dr. Marvin Gershengorn
This cell based assay utilized a cyclic nucleotide gated ion channel (CNG) as a biosensor for cAMP induction. HEK 293 cells stably expressing the modified CNG were purchased from BD biosciences (http://www.atto.com/products/actone/features_benefits.shtml) . Stimulation of cAMP production causes the CNG to open and subsequent membrane depolarization to occur. A fluorescent membrane potential dye (BD biosciences) was utilized to detect cAMP stimulation in cells.
The cells were maintained in DMEM medium (Invitrogen) containing 10 % FBS (Hyclone), 100 units/ml Penicillin, 100 ug/ml Streptomycin (Invitrogen), and 250 ug/ml Geneticin (Invitrogen) and 1 ug/ml Puromycin (Invitrogen) at 37C in 5% CO2. This assay was used as a counterscreen to "qHTS Assay for Agonists of the Thyroid Stimulating Hormone Receptor", to control for compounds signaling through endogenous receptors and other targets of HEK 293 cells.
NCGC Assay Protocol Summary:
High Throughput Screening. Freshly passaged cells were dispensed into 1536-well assay plates at 4 ul/well in DMEM containing phenol red (Invitrogen), 10% FCS (Hyclone), and 100 units/ml Penicillin, 100 ug/ml Streptomycin (Invitrogen) and incubated at 37 C with 5% CO2 for 20 to 36 hrs before the robotic screening. The screen was initiated by addition of 4 ul/well membrane potential dye containing 100 uM RO 20-1724 (Sigma Aldrich), followed by 60 min incubation at room temperature to allow for dye equilibration across the cell membrane. 23 nl/well compound or control was then added to the assay plates, which were incubated for additional 30 min before reading a Envision fluorescence plate reader (Perkin Elmer) in bottom-read mode for fluorescence intensity (emission at 590 nm).
Keywords: cAMP, CNG Ion Channel, quantitative high throughput screening, qHTS, HTS, probe identification, CNG, cAMP, cyclic nucleotide gated ion channel PubChem
Regarding `CC(C)(c1ccccc1)c1ccc(O)cc1`, the Potency result was “inactive”.

In the case of `COc1ccc(C2NCc3ccc4c(c3-n3cccc32)OCO4)cc1OC` (stereo not given), the Potency result is “inactive”. In the case of `C/C(CCc1c[nH]c2ccccc12)=N\O`, the Potency entry was “inactive”.

Turning to `O=C1C2(Cl)C3(Cl)C4(Cl)C(Cl)(Cl)C5(Cl)C3(Cl)C1(Cl)C5(Cl)C24Cl` (stereo not given), the Potency result was “inactive”. In the case of `Fc1ccc(C(OCCN2CCN(C/C=C\c3ccccc3)CC2)c2ccc(F)cc2)cc1`, the Potency result is “inactive”.

For the molecule `CC(C)CC(C)Nc1ccc(Nc2ccccc2)cc1` (stereo not given), the Potency result is “inactive”. Then `ClC(Cl)(Cl)c1ccccc1`, with “inactive”. For `c1ccc(C2NCc3ccccc3-n3cccc32)cc1` (stereo not given), the Potency is 25.1 µM (active). As for `C[C@@]1([C@@H](NP(=O)(c2ccccc2)c2ccccc2)c2ccccc2)C[C@H]1CCO`, the Potency was 15.8 µM (active).

Consider `NCCc1c[nH]c2ccc(O)cc12`, for which the Potency result is “inactive and 31.6 µM (active)”.

Turning to `O=[N+]([O-])c1ccc(Cl)c(Cl)c1`, the Potency entry was “inactive”. Then `CC(C)(C)C(O)(CCc1ccc(Cl)cc1)Cn1cncn1` (stereo not given), with “inactive”; and `CCCCC#N`, with “inactive”; and `N#CCCCl`, with “inactive”. With `CC(C)(c1ccc(OC[C@@H]2CO2)cc1)c1ccc(OC[C@H]2CO2)cc1`, the Potency result was “inactive”.
